Screening data as filed in PubChem BioAssay.
These entries were drawn from the full list.
aSyn UTR act: Activators via SNCA 5'UTR binding, MLPCN; alpha-synuclein 5'UTR reporter, activators screen; activity score, % (tested at 7.5 µM), hits read low; hit rate 7.1% among 300,000; AID 1814, 2009; in the data active = activity score below about -60%
The depositor's hits bear a star.

SMILES	aSyn UTR act
Cc1ccc2c(COC(=O)c3n[nH]c4ccccc34)cc(=O)oc2c1	-172*
O=C(N/N=C/c1ccsc1)c1ccccn1	-92*
CC(C)c1ccc(-c2nnc(N)s2)cc1	-102*
Cc1cn(CCC(=O)Nc2ccc(N3CCOCC3)cc2)c2ccccc12	-128*
COc1cc(OC)c(OC)cc1CN1CCCC(C(=O)c2ccccc2SC)C1 (stereo not drawn)	50
CCOc1cccc2sc(NC(=O)c3ccc(Br)s3)nc12	-81*
